# From the supplement of paper PMC6555819
# Legend:
# Experiment in all cases: PBM binding z-score (relative to random genomic background probes); higher = stronger binding; sequences stand for … in GC…GCGATTGACAGCGTAGAATGAAGG
# [1] = tested on: FXR:RXRa (NR concentration 270 nM, RXRa partner concentration 90 nM)
# How it was run: (§1)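 On custom Agilent 4×180K arrays, double-stranded probes with 34-nt variable regions carried direct-repeat seeds, single-nucleotide variants, half-site ablations or random human genomic background. Ligand-free nuclear receptor dimers were applied for 1 h, and binding was read with antibodies against each partner (one per run). Binding z-scores come from regression-normalized fluorescence, with the random background probes as reference.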
# [2] = tested on: LXRa:RXRa (NR concentration 270 nM, RXRa partner concentration 90 nM)
# How it was run: as §1
# [3] = tested on: LXRa homodimer (NR concentration 270 nM)
# How it was run: as §1
# [4] = tested on: LXRb:RXRa (NR concentration 270 nM, RXRa partner concentration 90 nM)
# How it was run: as §1
# [5] = tested on: LXRb homodimer (NR concentration 270 nM)
# How it was run: as §1
# [6] = tested on: PPARa:RXRa (NR concentration 270 nM, RXRa partner concentration 90 nM)
# How it was run: as §1
# [7] = tested on: PPARg:RXRa (NR concentration 180 nM, RXRa partner concentration 90 nM)
# How it was run: as §1
# [8] = tested on: PPARg:RXRa 270nM:90nM, anti-RXR (NR concentration 270 nM, RXRa partner concentration 90 nM)
# How it was run: as §1
# [9] = tested on: PPARg:RXRa 30nM:10nM, anti-RXR (NR concentration 30 nM, RXRa partner concentration 10 nM)
# How it was run: as §1
# [10] = tested on: PPARg:RXRa 90nM:30nM, anti-RXR (NR concentration 90 nM, RXRa partner concentration 30 nM)
# How it was run: as §1
Sequence,PBM binding z-score [1],PBM binding z-score [2],PBM binding z-score [3],PBM binding z-score [4],PBM binding z-score [5],PBM binding z-score [6],PBM binding z-score [7],PBM binding z-score [8],PBM binding z-score [9],PBM binding z-score [10]
TAGCCTAGGTCATGCGGGCCAGTAGAGTGTCGGC,4.11,3.32,-0.00774,1.64,-0.216,3.58,1.91,2.64,0.154,1.57
AGCTCTAGGTAAAGATAGTTCAGTGAATGCAAAT,-0.108,3.76,0.0998,0.693,-0.0126,0.354,0.0941,0.135,-0.22,-0.0707
CGAACGAGGGCATGAGTTGATACCAAATGCCGAT,0.819,0.53,-0.18,0.374,-0.612,1.57,1.61,1.67,0.555,0.997
AATACAGGGTAATCGTAGGCCAGAGTACGCACAG,0.175,1.34,-0.0914,0.309,-0.0115,0.447,1.25,0.792,0.499,0.377
CCTCGGAGGACAACAGGAGGTCAGGGCTGCCAGA,1.17,1.84,1.45,1.14,-0.784,2.09,0.517,0.522,-0.226,0.18
CGTCCAAGGTCAAGGTCAGTGTAAGAGACTCGAA,7.52,5.66,1.6,4.66,0.633,5.87,6.25,6.02,2.39,4.8
CAAACTAGGTCACCGGAAGGTCAAAGACCGCATG,5.97,5.91,4.14,4.91,1.03,6.19,9.78,7.64,5.86,7.65
CCTACTGGTCCATCAGGTCATTGATATCAACGTT,1.32,1.8,2.15,2.01,0.36,1.88,0.421,1.34,0.261,0.824
CCTATTAGTTGACCATAAGGGCATCCGAAGCTCG,0.924,0.501,0.549,0.384,0.423,0.26,0.493,0.533,-0.0651,0.145
CCTGCCAGGTCAATGGTCAGCTAAAGCAGCTCGC,3.36,2.51,-0.047,1.96,-0.196,3.48,2.59,3.44,0.524,2.57
CAAACTAGGTCAAGAGGTCAAAATCCGCTTCCCG,6.73,6.04,5.14,5.6,1.75,6.65,9.69,8.11,7.03,8.2
CCGACTGGGGCAAGGTGACCATAACGCACAGCCA,-0.279,-0.424,-0.369,-0.293,-1.35,0.808,1.99,1.81,-0.0516,0.949
